In all, about 33,000 sequences were measured (“E-score (-0.5 to 0.5)”: median about -0.032, highest 2% from about 0.36 on). This is one part of a sample in which the highest values are shown more often than they occur.
target: T1, Sko1 (UniProt Q02100); assay: PBM E-score (8-mer binding enrichment) (E-score (-0.5 to 0.5)); higher = stronger / more preferred TF binding; conditions: protein concentration: 200 nM; construct: GST-full length
T1 sequence: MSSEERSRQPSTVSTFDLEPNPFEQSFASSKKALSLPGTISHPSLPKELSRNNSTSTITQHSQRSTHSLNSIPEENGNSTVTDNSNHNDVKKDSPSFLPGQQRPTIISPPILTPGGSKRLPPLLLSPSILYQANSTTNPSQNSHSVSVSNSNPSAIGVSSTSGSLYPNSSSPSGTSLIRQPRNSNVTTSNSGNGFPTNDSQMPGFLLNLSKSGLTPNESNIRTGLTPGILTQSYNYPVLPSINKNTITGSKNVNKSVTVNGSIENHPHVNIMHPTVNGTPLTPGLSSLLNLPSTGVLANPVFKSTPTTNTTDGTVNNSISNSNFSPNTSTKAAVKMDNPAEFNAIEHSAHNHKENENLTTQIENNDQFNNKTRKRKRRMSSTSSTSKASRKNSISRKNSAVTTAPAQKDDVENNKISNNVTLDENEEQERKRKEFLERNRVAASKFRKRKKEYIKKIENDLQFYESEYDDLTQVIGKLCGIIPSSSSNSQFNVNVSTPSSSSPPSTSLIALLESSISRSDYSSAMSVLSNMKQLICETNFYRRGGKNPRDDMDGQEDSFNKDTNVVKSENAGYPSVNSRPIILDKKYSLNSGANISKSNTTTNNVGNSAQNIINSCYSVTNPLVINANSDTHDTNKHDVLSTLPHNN
How it was run: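 Full-length yeast transcription factors or their DNA-binding domains, GST-tagged and expressed with PURExpress, were applied at about 100-200 nM to universal all-10-mer Agilent arrays. These arrays had been made double-stranded by primer extension on fresh or once-stripped slides. Detection used fluorescent anti-GST, normalisation used masliner, and E-scores for ungapped eight-base words pooled with reverse complements came from the Universal PBM Analysis Suite.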

Sequence | PBM E-score
CGCTTGCA | -0.102
AATCATAG | 0.126
AGGAGTGA | 0.0137
ACGTCTAC | 0.368
CCGTGACA | -0.14
TAAACGTA | 0.42
AGTCATGA | 0.0664
AGATAGCC | -0.299
CCGTAGCC | -0.259
GCCAGTGA | -0.0654
CATGACTC | -0.0516
AAGTCACT | 0.144
CCACGTCA | 0.477
AAGTAAAT | 0.139
CGAGCCTC | -0.324
ACATCAGT | 0.179
CCGTATAC | 0.0259
GACCAGCA | -0.185
CATTTACA | 0.103
CACGTCGA | 0.278
ACACGTTA | 0.318
AGCATAGA | -0.0737

Sequence | PBM E-score
CCCACGGA | -0.0825
CGTCAACG | 0.389
ATGAGTCC | 0.0501
AGCGGTTG | -0.0753
AGCTCAAC | -0.147
ATGTCATA | 0.41
AGAACCAG | -0.306
CACACGTG | 0.386
CGCTTAAA | 0.0298
CGTCAGAA | 0.37
ACTAACTA | -0.0162
CGCACGTA | 0.408
ATGACGGC | 0.285
CGTCAATA | 0.359
AGTGCAGA | -0.0919
CGTCTGCC | -0.00999
GTCATAGA | 0.406
AACACGTG | 0.395
ATCGTCAT | 0.469
TGGCCCAA | -0.0707
ATGCAAAA | 0.116
ACGACTTG | -0.058

Sequence | PBM E-score
ACGTCTGG | 0.331
CAAGTCGC | -0.173
ATGGCTCC | -0.249
CCTATGAC | 0.308
ATTTCTTG | 0.164
ACGTTTAC | 0.345
CCGTGTCA | -0.186
CGTACGTA | 0.474
AGGTATAG | -0.141
ATTGGCAA | 0.134
AGACGCAA | 0.258
AACGTGTA | 0.247
ACGTGGGG | 0.316
CACGTAGC | 0.364
CACGCCGG | -0.211
TCGCGACA | -0.0189
AACGTTAG | 0.176
GGTATTAC | 0.204
CACGTGAA | 0.319
ACTTTTGC | 0.185
GTGCGTCA | 0.456
AGCGTCAC | 0.252

Sequence | PBM E-score
GCGCCATA | 0.0343
ACGATTTA | 0.328
CGCTAAGA | 0.0374
ATAACGTG | 0.377
GCGTACAC | 0.213
AAAGTAAC | 0.0224
AGTAATAG | 0.264
ATGCGTAG | 0.3
CCGTAGAA | -0.14
CTAAGATA | -0.023
CACGTATC | 0.393
AAGTAGAT | -0.00622
AACGTATC | 0.353
AGATGACC | -0.0804
AGACAGAT | 0.0457
GACGTGAC | 0.432
GCGTACCA | 0.138
AACAGGTT | -0.0299
AGGTTAAA | -0.104
CTTACGCA | 0.427

Source: the supplement of paper PMC3334620
